Only some compounds are listed: those with a hit (about 4.2% of all), similar ones and a draw of the others.
TRPV1 PAM: human TRPV1 potentiation | Q8NER1 | TRPV1-expressing cells, Fluo-8 calcium influx, capsaicin EC20 potentiation | potentiation, % at 8.33 µM | hit rate 0.02% among 320,000; in the data active = potentiation above about 80%; inconclusive = between about 30% and that limit
Target sequence (Q8NER1 whole entry, looked up): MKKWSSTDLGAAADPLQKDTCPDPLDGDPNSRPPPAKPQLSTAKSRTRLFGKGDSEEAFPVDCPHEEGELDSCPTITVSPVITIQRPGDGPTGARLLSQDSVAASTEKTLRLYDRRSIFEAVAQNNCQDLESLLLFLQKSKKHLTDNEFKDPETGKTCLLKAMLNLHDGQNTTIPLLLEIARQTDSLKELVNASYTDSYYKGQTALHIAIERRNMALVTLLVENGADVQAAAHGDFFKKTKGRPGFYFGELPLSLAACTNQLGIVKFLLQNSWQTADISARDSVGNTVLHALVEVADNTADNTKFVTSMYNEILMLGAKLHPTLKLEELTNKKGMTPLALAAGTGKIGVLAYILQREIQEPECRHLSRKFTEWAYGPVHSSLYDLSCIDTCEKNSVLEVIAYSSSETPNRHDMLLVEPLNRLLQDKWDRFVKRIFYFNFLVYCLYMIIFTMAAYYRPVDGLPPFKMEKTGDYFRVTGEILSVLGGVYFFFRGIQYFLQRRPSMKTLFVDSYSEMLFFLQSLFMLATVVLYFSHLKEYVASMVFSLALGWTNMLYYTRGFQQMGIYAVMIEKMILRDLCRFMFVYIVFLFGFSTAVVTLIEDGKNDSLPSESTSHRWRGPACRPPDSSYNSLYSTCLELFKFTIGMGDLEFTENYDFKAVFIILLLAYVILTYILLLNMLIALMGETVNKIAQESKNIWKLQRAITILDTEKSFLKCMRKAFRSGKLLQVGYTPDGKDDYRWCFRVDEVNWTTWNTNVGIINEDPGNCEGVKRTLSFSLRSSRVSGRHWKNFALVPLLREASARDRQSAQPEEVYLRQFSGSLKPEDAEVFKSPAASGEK
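TRPV1-expressing cells were cultured overnight at 35.5C and loaded with Fluo-8 calcium dye for 40 to 90 min at room temperature. After a 10 s baseline, compound was added and calcium influx was read kinetically for 3 min (ex 480/em 520 nm).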
TRPV1 agonist: activates the human vanilloid receptor TRPV1; Q8NER1; TRPV1-expressing cells, Fluo-8 calcium influx, agonist mode; activation, % at 8.33 µM; hit rate 0.19% among 320,000; in the data active = activation above about 80%; inconclusive = between about 30% and that limit
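Cells expressing TRPV1 were dye-loaded with Fluo-8 and read kinetically: 10 s baseline, 3 min after compound (agonist portion), then 2 min after EC20 capsaicin (allosteric enhancer portion). Calcium-bound dye fluorescence at 480/520 nm.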
D1 antagonist: antagonists of human D1 dopamine receptor. HEK293 TREx D1 cells, calcium flux, dopamine EC80; stronger effect = lower value. activity change, negative = inhibition, % at 10 µM. hit rate 3.2% among 360,000. AID 504652; in the data active = activity change below about -30%
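Antagonism measured as reduced calcium response to an EC80 dopamine addition following 180 s compound pre-read; cells were inducible HEK293 Trex D1 plated overnight at 30 C, read kinetically at 1 cycle/sec.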
D1 potentiator: potentiators of human D1 dopamine receptor. P21728. HEK293 TREx D1 cells, calcium flux, dopamine EC20 potentiation. hit rate 0.036% among 360,000. potentiation, % at 10 µM. AID 504651; in the data active = potentiation above about 30%
D1 agonist: agonists of human D1 dopamine receptor; P21728; HEK293 T-REx D1 cells, calcium flux, agonist mode; activation, % at 2 µM; AID 504660; hit rate 1% among 360,000; in the data active = activation above about 30%
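Agonism was scored from calcium flux recorded over 180 s (1 read/s) after pintool compound addition, following a 10-cycle baseline. Cells were inducible force-coupled HEK293 TREx D1, plated overnight at 30 C and loaded with no-wash calcium dye.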
Numbers stand for hits; n = inactive; u = inconclusive; x = no result given; ! = not active in a repeat.

SMILES	TRPV1 PAM	TRPV1 agonist	D1 antagonist	D1 potentiator	D1 agonist
CN1CCN(CC(O)(c2ccc(Cl)cc2)c2ccc(Cl)cc2)CC1	n	n	-30	n	n
Cc1c(C(=O)N2CCOCC2)sc(NC(=O)c2ccc3c(c2)OCO3)c1C#N	n	n	-33.8	n	n
Cc1nc2nc(C)c(CCC(=O)NCc3ccccc3)c(C)n2n1	x	x	n	n	n
COc1ccc(OC)c(/C=C2\SC(=S)N(Cc3cccnc3)C2=O)c1	n	n	n	n	48
Cc1cccn2c(=O)c(/C=C(\C#N)c3nc4ccccc4n3C)c(Oc3ccc(Br)cc3)nc12	x	x	n	n	n
CC(C)Cc1nnc(NS(=O)(=O)c2ccc([N+](=O)[O-])cc2)s1	n	n	n	n	n
CCCCn1c(NCc2ccccc2NS(=O)(=O)c2ccc(C)cc2)nc2ccccc21	n	n	-32	n	n
Cc1cc(Nc2cccc(C(F)(F)F)c2)nc2ccc(NC(=O)Cc3ccc(Cl)cc3)cc12	x	x	n	n	n
COc1ccc(/C(O)=C2\C(=O)C(=O)N(Cc3ccco3)C2c2cc(OC)ccc2OC)cc1 (stereo not given)	n	n	-31	n	n
O=S(=O)(NCCc1ccc(Cl)cc1)c1ccc(N2CCCCS2(=O)=O)cc1	x	x	-35	n	n
CC1=C(c2ccc(C)c(C)c2)S(=O)(=O)N=C1N1CCC(C(=O)NCc2ccc(C)o2)CC1	x	x	n	n	n
Cc1c(O)ccc(-c2[nH]ncc2-c2nc3ccccc3s2)c1O	n	n	-43	n	n
COc1ccc(N2CCN(C(=O)CCCNC(=O)Cn3cnc4sc(C)c(C)c4c3=O)CC2)cc1	n	n	-41.6	n	n
COc1ccc(OC)c(NC(=O)c2ccc(-c3nc(CSc4ccccc4)c(C)o3)cc2)c1	x	x	-32.1	n	n
COc1cc(N)c(Cl)cc1C(=O)N[C@@H]1CCN(CCCOc2ccc(F)cc2)C[C@@H]1OC	n	n	-58	n	n
CC(=O)c1cccc(NC(=O)Nc2cc3c(cc2N2CCCC2)n(C)c(=O)n3C)c1	x	x	n	n	n
CN(C)S(=O)(=O)c1ccc(NC(=O)COC(=O)C2COc3ccccc3O2)cc1 (stereo not given)	n	n	-94	n	n
CCOC(=O)N1CCC(NC(=O)c2cnn(-c3ccc(C)cc3)c2-n2cccc2)CC1	x	x	n	n	n
COc1ccc(C(CCN2CCCC2)c2c(OC)cc(OC)c3c(-c4ccccc4)cc(=O)oc23)cc1 (stereo not given)	n	n	n	n	n
Cc1c(Cl)cccc1-n1ncc(C(=O)Nc2ccc(Br)cc2F)c1C1CCNCC1	x	x	n	n	n
COc1ccc(CCNC(=O)C(=O)NCC(c2ccco2)S(=O)(=O)c2ccc(F)cc2)cc1 (stereo not given)	x	x	x	n	n
CC(C)NC(=O)C(c1ccccc1)N1Cc2ccccc2C1=O (stereo not given)	x	x	n	n	n
Cc1cc([N+](=O)[O-])ccc1NC(=O)Cc1ccc(F)cc1	n	n	-32	n	n
CCCCNC(=O)C1CCCN(S(=O)(=O)CCC)C1 (stereo not given)	x	x	-31.6	n	n
CN1CCN(CC(O)COc2ccc(Cl)cc2)CC1 (stereo not given)	u	n	n	n	n
SMILES	TRPV1 PAM	TRPV1 agonist	D1 antagonist	D1 potentiator	D1 agonist
Cc1ccc2[nH]c3c(c2c1)CN(C(=O)CN1CCN(Cc2ccc4c(c2)OCO4)CC1)CC3	n	u	-35	n	42
O=C(NCc1ccccc1)C1CCN(S(=O)(=O)Cc2ccccc2)CC1	x	x	n	n	n
Cc1ccc(C)c(NC(=O)CSc2nnc(-c3cc4occc4n3C)n2-c2ccccc2C)c1	x	x	n	n	n
COc1cc(NC(=O)c2ccco2)c(OC)cc1NC(=O)Nc1ccc(Cl)cc1	n	u	-44	n	n
Cc1ccccc1NC(=O)CCn1cnc2onc(-c3ccc(F)cc3)c2c1=O	x	x	-45	n	n
CCCSc1nnc2n(-c3cccc(C)c3)c(=O)c3c4c(sc3n12)CCCC4	x	x	n	n	n
Cc1cc2n(n1)CCCN2C(=O)Nc1cccc(C)c1C	x	x	n	n	n
COc1cc(Nc2nc3c(S(=O)(=O)c4ccccc4)nnn3c3ccc(Cl)cc23)cc(OC)c1	x	x	n	n	n
O=C(COc1ccc(S(=O)(=O)Nc2ccc(Cl)cc2)cc1)N1CCOCC1	n	n	n	n	31
COc1ccc2c(c1)CCc1c(C(=O)Nc3c(C)nn(Cc4ccccc4)c3C)noc1-2	n	n	-32!	n	n
N#Cc1nc(Nc2ccc(-c3ccccc3)cc2)nc(NC2CCCC2)n1	x	x	n	n	n
CC(=O)N1CCN(c2ccc(NC(=O)c3ccco3)cc2Cl)CC1	n	n	n	n	n
CCN(C(=O)c1cnc2ccc(C)cn2c1=O)c1ccccc1	x	x	n	n	n
CN1CCCC(OC(=O)c2ccccc2F)C1 (stereo not given)	n	n	n	n	n
Cn1nnc2c(NCc3ccccc3)ncnc21	x	x	x	n	n

Source: PubChem
